Experimental data as given in PubChem BioAssay AID504340 (NMMLSC, 2011).
The source made the active and inactive calls.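 How the source made its calls: active means GFP response above 150% of the DMSO control; inconclusive means Under 70 cell events counted for a yeast strain; inactive means the rest.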

Assay: yeast TOR pathway CIT2-GFP reporter retest – flow cytometry, third cherry pick, single plex, confirmation (AID 504340);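 further: median GFP fluorescence over all cells with no mother versus daughter split; sample signal as a ratio to the plate DMSO mean so 100% equals DMSO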
Conditions: S. cerevisiae CIT2-GFP strain, 3 h, at 10 µM, stronger effect = higher value

Row | Compound | GFP response vs DMSO
1 | CC1=CN2C(=N)/C(=C/c3ccc(C)o3)C(=O)N=C2S1 | 112% (inactive)
2 | Cc1cc(C)c2ccc(C(=O)O)nc2c1O | 88% (inactive)
3 | O=C(Nc1nc(-c2ccccn2)cs1)c1ccccc1-n1cnnn1 | 103% (inactive)
4 | Cc1nc2c(O)cccc2cc1CO | 101% (inactive)
5 | COC(=O)COc1c(Cl)cc(Cl)c2ccc(C)nc12 | 106% (inactive)
6 | Nc1ccc(O)c2c1C(=O)c1ccccc1C2=O | 107% (inactive)
7 | Nc1cccc2c1C(=O)c1ccc(Cl)cc1C2=O | 107% (inactive)
8 | COc1ccccc1Nc1nc(NCCCN(C)C)nc(N)c1[N+](=O)[O-] | 107% (inactive)
9 | Brc1ccc2ncnc(NCc3ccccc3)c2c1 | 112% (inactive)
10 | COc1cccc2c(=O)c(C(=O)O)c[nH]c12 | 99.3% (inactive)
11 | Oc1c(Cl)cc(Cl)c2cccnc12 | 142% (inactive)
12 | CN(C)CCCNc1cc(O)c2ncccc2c1 | 112% (inactive)
13 | COc1ccc(N/C=C/C(=O)c2ccc(Cl)cc2)cc1 | 107% (inactive)
14 | COc1cccc(N/C=C/C(=O)c2ccc(C)cc2)c1 | 92.8% (inactive)
15 | NC(=O)c1ccnc2c(O)cccc12 | 101% (inactive)
16 | C/C(=C\C(=O)c1ccccc1)Nc1cccc(O)c1 | 99.3% (inactive)
17 | O=C(Nc1ccccc1)O/N=C1/CCCc2occc21 | 103% (inactive)
18 | O=c1cc(C(F)(F)F)[nH]c2c(OC(F)(F)F)cccc12 | 107% (inactive)
19 | CCC(=O)Nn1cnc2c(c1=O)C1(CCCCC1)Cc1ccccc1-2 | 99.3% (inactive)
20 | COc1cccc(NC(=O)CC(C)=O)c1 | 106% (inactive)
21 | Oc1c(I)cc(Cl)c2cccnc12 | 182% (active)
22 | COCCNc1nc(N)c([N+](=O)[O-])c(Nc2ccc(F)cc2)n1 | 101% (inactive)
